The record followed here is PubChem BioAssay (NCI).

What all share (test): NCI-60 one-dose screen, 48 h (100 = growth as untreated, 0 = no growth, -100 = all killed)
Holding throughout (conditions): 10 µM unless noted

Experiment [1] deals with T-47D breast.
Experiment [2] concerns BT-549 breast.
The subject of experiment [3] is MDA-MB-435 melanoma.
The subject of experiment [4] is SW-620 colon.
In experiment [5] the test system is MCF7 breast.
In experiment [6] the test system is HCT-116 colon.
Experiment [7] concerns HCC-2998 colon.
Experiment [8] has as its system KM12 colon.

About 83,000 compounds went through this panel and 20% of them were active in at least one assay; those are over-represented in the sample as a whole.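 Treatment: one concentration, 48 hours, 96-well format. Scoring: percent growth, with anything below 10 considered active.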 A number with no mark means an inactive call. Calls of active or inactive are those of the source.

For the compound `C=C1C(=O)O[C@H]2[C@H]1CC/C(COC(=O)c1cc(OC)c(OC)c(OC)c1)=C\CC[C@@]1(C)O[C@@H]21`, the growth was -38.7% (active) in experiment [1]; -42% (active) in experiment [2]; -53% (active) in experiment [3]; -49.5% (active) in experiment [4]; -16.5% (active) in experiment [5]; -84.8% (active) in experiment [6]. The growth in experiment [7] is 41.2%; in experiment [8], 54.5%.
In the case of `COc1cc(-c2nc(SCC(=O)Nc3ccc(C(C)=O)cc3)[nH]c(=O)c2C#N)cc(OC)c1OC`, the growth is 35.9% in experiment [1]; 36.8% in experiment [2]; -46.1% (active) in experiment [3]; 25.8% in experiment [4]; 18.2% in experiment [5]; 3.92% (active) in experiment [6]. Also, the growth in experiment [7] is 21%; in experiment [8] it was 16.8%.
For `O=C(Nc1ccc(F)cc1)Nc1ccc(Br)c(C(F)(F)F)c1`, the growth is -4.72% (active) in experiment [1]; 15.5% in experiment [2]; 6.46% (active) in experiment [3]; 19.8% in experiment [4]; 1.94% (active) in experiment [5]; 4.58% (active) in experiment [6]. The results for the growth in experiment [7] and in experiment [8] were 11.8% and 13.8%, respectively.
On to `COc1ccc(Cl)cc1NC(=O)c1cc2c(n1C)-c1nc(NC(=O)C(C)(C)C)sc1CC2`, for which the growth in experiment [1] is 64.5%; in experiment [2], 94.6%; in experiment [3], 102%; in experiment [4] it was 107%; in experiment [5], 79.4%; in experiment [6], 85.4%. The growth in experiment [7] was 118%; in experiment [8] it was 94.8%.
Regarding `C[C@H]1C=C(C[C@@H](O)CC#CC#CCCCCC[C@@H](O)[C@H]2CCC(=O)O2)C(=O)O1`, the growth in experiment [1] was 92.8%; in experiment [2] it was 112%; in experiment [3], 111%; in experiment [4], 103%; in experiment [5], 115%; in experiment [6], 83.2%. Also, the growth in experiment [7] is 105%; in experiment [8] it was 110%.
On to `O=C(Nc1ccc(-n2cc(-c3ccncc3)c(-c3ccc(O)c(Cl)c3)n2)cc1)Nc1ccc(Cl)c(C(F)(F)F)c1`, for which the growth in experiment [1] is 29.2%; in experiment [2], -19.4% (active); in experiment [3], -0.731% (active); in experiment [4], 19.6%; in experiment [5], 15%; in experiment [6], 6.73% (active). For the same compound, the growth is 22% in experiment [7] and 6.77% (active) in experiment [8].
On to `CCN(CC)CCNC(=O)c1c(C)[nH]c(/C=C2\C(=O)Nc3cc(NC(=O)NC(=O)c4ccc(OC)cc4F)ccc32)c1C`, for which the growth is 104% in experiment [1]; 104% in experiment [2]; 110% in experiment [3]; 94.9% in experiment [4]; 58.3% in experiment [5]; 64.7% in experiment [6]. The growth in experiment [7] was 100%; in experiment [8], 51.5%.
`COc1cc(-c2nc3ccccc3s2)ccc1OCc1nc2n(n1)S(=O)(=O)c1ccccc1N2C`: the growth was 85.3% in experiment [1]; 80.2% in experiment [2]; 90% in experiment [3]; 92.4% in experiment [4]; 90.5% in experiment [5]; 66.1% in experiment [6]. Moreover, the growth in experiment [7] was 109%; in experiment [8], 84.2%.
Regarding `C=C(C)[C@@H]1C/C=C(\COC(=O)[C@H](OC(C)=O)C(NC(=O)c2ccccc2)c2ccccc2)CC[C@H]2O[C@]2(C)CC/C=C(\C)CC1` (some centres not stated), the growth in experiment [1] was 68.7% [5 µM]; in experiment [2], 68.5% [5 µM]; in experiment [3], 67% [5 µM]; in experiment [4], 94.8% [5 µM]; in experiment [5], 38.2% [5 µM]; in experiment [6], 42.7% [5 µM]. Also, the growth in experiment [7] is 75.5% [5 µM]; in experiment [8], 69.1% [5 µM].
With `ClC1c2ccccc2CCc2ccccc21`, the growth in experiment [1] was 74.6%; in experiment [2], 93.8%; in experiment [3], 110%; in experiment [4], 101%; in experiment [5], 92.1%; in experiment [6] it was 72.7%. Also, the growth in experiment [7] was 107%; in experiment [8] it was 109%.
As to `S=C=NP1(N=C=S)=NP(N=C=S)(N=C=S)=NP(N=C=S)(N=C=S)=NP(N=C=S)(N=C=S)=N1` (configuration not stated), the growth in experiment [1] is 82.3%; in experiment [2], 80.4%; in experiment [3], 104%; in experiment [4], 108%; in experiment [5], 91%; in experiment [6], 98.8%. The growth in experiment [7] and in experiment [8] was 102% each time.
As to `Cc1ncc(CO)c(C(=O)O)c1O`, the growth in experiment [1] is 78.4%; in experiment [2], 86.6%; in experiment [3] it was 106%; in experiment [4], 108%; in experiment [5], 98.9%; in experiment [6] it was 78%. Besides, the growth is 95.3% in experiment [7] and 101% in experiment [8].
For the compound `COc1ccc(/C=C2\CS(=O)(=O)C/C(=C\c3ccc(OC)cc3)C2=O)cc1`, the growth in experiment [1] is 14.6%; in experiment [2], -38.6% (active); in experiment [3], -28.8% (active); in experiment [4], 0.757% (active); in experiment [5], -15% (active); in experiment [6], -83.2% (active). The results for the growth in experiment [7] and in experiment [8] were -98% (active) and -93.2% (active), respectively.
On to `CN(C)c1ccc(/C=N/n2c(-c3cc(F)c(Cl)cc3Cl)nn(CN3CCOCC3)c2=S)cc1`, for which the growth in experiment [1] was 94.1%; in experiment [2] it was 91.3%; in experiment [3] it was 80.7%; in experiment [4], 109%; in experiment [5], 118%; in experiment [6], 92.6%. Also, the growth in experiment [7] is 111%; in experiment [8], 102%.
For the compound `COc1ccc(-c2cc3ccc(N(C)C)cc3nc2N)c(F)c1`, the growth in experiment [1] was 24.3%; in experiment [2] it was 18.8%; in experiment [3], 13.9%; in experiment [4], 42.5%; in experiment [5], 14.7%; in experiment [6], 19.3%. In addition, the growth was 51.8% in experiment [7] and 35% in experiment [8].
On to `CCc1cccc(-c2ccccc2)c1`, for which the growth is 110% in experiment [1]; 97.1% in experiment [2]; 109% in experiment [3]; 99.8% in experiment [4]; 105% in experiment [5]; 98.8% in experiment [6]. For the same compound, the growth in experiment [7] is 110%; in experiment [8] it was 102%.
Consider `CCOC(=O)C1=C(N)Oc2cc(OC)ccc2C1c1ccc(F)c(F)c1` (configuration not stated), for which the growth in experiment [1] was 36.4%; in experiment [2] it was 50.2%; in experiment [3], -15.8% (active); in experiment [4], 21.1%; in experiment [5] it was 16.6%; in experiment [6], 31.8%. Besides, the growth in experiment [7] was 54.5%; in experiment [8] it was 27%.
As to `Cc1ccc2oc(=O)cc(C3C(C#N)=C(N)Oc4c3ccc3ccccc43)c2c1` (configuration not stated), the growth is 69% in experiment [1]; 70.2% in experiment [2]; 6.57% (active) in experiment [3]; 55% in experiment [4]; 42.1% in experiment [5]; 69.2% in experiment [6]. The growth in experiment [7] was 91.4%; in experiment [8] it was 55.1%.
On to `CCOc1ccc(Cc2nccc3cc(OCC)c(OCC)cc23)cc1OCC`, for which the growth is 39.1% in experiment [1]; 49.1% in experiment [2]; 60.2% in experiment [3]; 39.1% in experiment [4]; 72.7% in experiment [5]; 26.5% in experiment [6]. The values for the growth in experiment [7] and in experiment [8] were 52.2% and 49.3%, respectively.
As to `CCc1cccc(C)c1NC(=O)c1sc2nc3c(cc2c1N)CCCCC3`, the growth in experiment [1] was 46.7%; in experiment [2], 58.3%; in experiment [3] it was -16.9% (active); in experiment [4], 23.8%; in experiment [5], 18.9%; in experiment [6], 21.1%. Besides, the growth in experiment [7] is 54.7%; in experiment [8], 23%.
In the case of `CC1(C)N=C(N)N=C(N)N1c1ccc(OCC(=O)Nc2ccccc2)c(Cl)c1`, the growth in experiment [1] is 70%; in experiment [2], 40.6%; in experiment [3], 25.2%; in experiment [4], 33%; in experiment [5], 28.4%; in experiment [6], 19.2%. The results for the growth in experiment [7] and in experiment [8] were 29.5% and 18.1%, respectively.
With `Cn1c2ccccc2c2ssc(=S)c21`, the growth in experiment [1] is 87.3%; in experiment [2], 110%; in experiment [3] it was 91.7%; in experiment [4] it was 105%; in experiment [5] it was 92.9%; in experiment [6], 101%. For the same compound, the growth in experiment [7] is 101%; in experiment [8] it was 99.7%.
With `C=CC(=O)Nc1cccc(Nc2nc(Nc3ccc(OCCOC(F)F)cc3)ncc2F)c1`, the growth was 32.8% in experiment [1]; 24.5% in experiment [2]; 9.37% (active) in experiment [3]; 19% in experiment [4]; 23.9% in experiment [5]; 36% in experiment [6]. The growth in experiment [7] was 35.8%; in experiment [8], 37.4%.
For the compound `NC(CSC(c1ccccc1)(c1ccccc1)c1ccc(F)cc1)C(=O)O` (configuration not stated), the growth is 30.4% in experiment [1]; 28.7% in experiment [2]; -47.1% (active) in experiment [3]; 30.1% in experiment [4]; 11.7% in experiment [5]; -7.69% (active) in experiment [6]. Besides, the growth was 4.55% (active) in experiment [7] and 5.24% (active) in experiment [8].
In the case of `Cc1ccc2[nH]c3nc4cccnc4c(C)c3c2c1`, the growth was 14.2% in experiment [1]; 68.6% in experiment [2]; 108% in experiment [3]; 91.6% in experiment [4]; 1.4% (active) in experiment [5]; 91.9% in experiment [6]. Moreover, the values for the growth in experiment [7] and in experiment [8] were 92.7% and 72.8%, respectively.
Turning to `COC1=C(OC)C(=O)C=CC1=O`, the growth in experiment [1] was 99.5%; in experiment [2], 94.4%; in experiment [3], 116%; in experiment [4], 77.8%; in experiment [5] it was 94.3%; in experiment [6], 64.4%. Moreover, the values for the growth in experiment [7] and in experiment [8] were 125% and 104%, respectively.
Regarding `O=C(Nc1cccc(-n2ccc3c(NC(=O)c4ccccc4)nccc32)c1)Nc1cc(C(F)(F)F)cc(C(F)(F)F)c1`, the growth is 55% in experiment [1]; 2.85% (active) in experiment [2]; -34.1% (active) in experiment [3]; 21.2% in experiment [4]; 13.6% in experiment [5]; -15.8% (active) in experiment [6]. For the same compound, the growth was 13.2% in experiment [7] and -15.2% (active) in experiment [8].
`C#CC(=O)/C=C/CCCCCCC#CC(=O)CCC(=O)C#CCCCCCC/C=C/C(=O)C#C`: the growth in experiment [1] is 24.8%; in experiment [2] it was -15.3% (active); in experiment [3], -33.6% (active); in experiment [4], 8.47% (active); in experiment [5], 21.6%; in experiment [6], -7.8% (active). In addition, the growth is 63.9% in experiment [7] and 49.2% in experiment [8].
For the compound `O=C(Nc1ccc(-n2cc(-c3ccncc3)c(-c3ccc(O)c(Cl)c3)n2)cc1)c1cc(C(F)(F)F)cc(C(F)(F)F)c1`, the growth in experiment [1] was 60.7%; in experiment [2], 53.3%; in experiment [3], 45.9%; in experiment [4], 76.2%; in experiment [5], 58%; in experiment [6], 40.3%. The growth in experiment [7] is 83.6%; in experiment [8], 42.3%.
